Source: PubChem
An excerpt weighted towards active compounds, which were near 8% of everything screened.
HCMV antiviral: blocks human cytomegalovirus replication; activity change, negative = inhibition, % at 57.5 µM; 410,000 compounds, 4.5% hits; AID 1259415; HFF cells, HCMV-luciferase reporter, 72 h; stronger effect = lower value; in the data active means activity change below about -60%; inconclusive means no clear call, values can overlap the other calls; inactive means above about -39%; further: on the % scale 0 is the no-effect control and ±100 the full control effect
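Human foreskin fibroblasts infected with luciferase-reporter HCMV at MOI 1 PFU/cell, compounds at two doses. Luciferase measured 72 h post infection; normalized to buffer-only basal and Salinomycin (10uM) controls.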
HCV inhibitor: HCV inhibition. Potency, µM (titrated, usually from 41.8 µM), inactives show top-dose activity change, negative = inhibition, hits mostly inhibitors. Huh7.5.1 HCVcc-Cre infection, luciferase reporter, 44 h. AID 651820. 340,000 compounds, 3.4% hits; active means well fitted inhibition curve with a large enough effect; inconclusive means small, poorly fitted or top-dose-only effect, or another doubt; inactive means no such curve, though single readings can be large or run the other way; further: potency means the concentration at half of the fitted maximal effect; on the % scale 0 is the no-effect control and ±100 the full control effect
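Antiviral activity was scored by luciferase reporter output from cells infected with HCVcc-Cre (~0.5 moi) in presence of compound, 44 h infection period, cells seeded 1,000/well 4 h prior.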
LASV entry inh: blocks Lassa virus binding to or entry into cells. Lassa virus pseudotype entry inhibition, cell reporter. Potency, µM (series often up to 37.9 µM), for inactives: top-dose activity change, negative = inhibition, actives largely listed as inhibitors. 300,000 compounds, 1.2% hits. AID 540256; calls by dose curve; tested in HEK293 cells; further: potency means the concentration at half of the fitted maximal effect; on the % scale 0 is the no-effect control and ±100 the full control effect; nearly all actives have a fitted effect of over 50% in size
Marburg entry inh: blocks Marburg virus binding to or entry into cells; Marburg virus pseudotyped entry inhibition, cell reporter; Potency, µM (top dose mostly 37.8 µM), for inactives: at the highest dose activity change, negative = inhibition, hits mostly inhibitors; 300,000 compounds, 1.8% hits; AID 540276; calls by dose curve; tested in HEK293 cells; further: potency means the concentration at half of the fitted maximal effect; on the % scale 0 is the no-effect control and ±100 the full control effect
FMDV inh: blocks foot and mouth disease virus; AID 1159524; 410,000 compounds, 1.2% hits; Potency, µM (top dose mostly 57.9 µM), for the others: at the top dose activity change, negative = inhibition, hits mostly inhibitors; FMDV antiviral cell-based qHTS; calls by dose curve; tested in HEK293T cells; further: read-out not given here; potency means the concentration at half of the fitted maximal effect; on the % scale 0 is the no-effect control and ±100 the full control effect; nearly all actives have a fitted effect of over 45% in size
SARS PLP yeast: blocks SARS-CoV papain-like protease in a yeast assay; 330,000 compounds, 0.19% hits; AID 485353; S. cerevisiae expressing SARS-CoV PLpro, growth rescue; Potency, µM (series often up to 32.9 µM), for the others: at the top dose activity, positive = growth rescue, hits mostly activators; calls by dose curve; further: potency means the concentration at half of the fitted maximal effect; 0% is about no effect; nearly all actives have a fitted effect of over 55% in size
* = called active by the depositor; ? = inconclusive; · = not tested or not shown; [ ] = dose if it differs, or a comment.

SMILES	HCMV antiviral	HCV inhibitor	LASV entry inh	Marburg entry inh	FMDV inh	SARS PLP yeast
CCc1ccc(CN2C(=O)c3ccccc3C2C(=O)NC2CCCCCC2)cc1 (stereo not given)	-12	·	-18%[46.1 µM]	-25%[46.1 µM]	-11%	·
CCn1nc(NC(C)=O)c2cc3cccc(C)c3nc21	5	?	·	·	-16%	0%
CC(CCN1CCc2nc(-c3ccccc3)c(-c3ccccc3)cc2C1)=NOC[C@@H](O)[C@H]1O[C@@H]2OC(C)(C)O[C@H]2[C@@H]1O	·	·	·	26%[14.2 µM]	·	·
C=C1C(=O)C=C2CN(C(=O)c3ccccc3)[C@@](Cc3ccc(F)cc3)(C(=O)OC)[C@@H]12	·	?	21µM*	?	3.2µM*	-25%
COc1ccc(OC)c(NS(=O)(=O)c2ccc3[nH]c(=O)[nH]c3c2)c1	-102*	·	·	·	-18%	·
Cc1ccc(Cl)cc1N1CCN(C(=O)c2ccc(C)c(-n3c(C)nc4cccnc43)c2)CC1	0	·	?	·	?	·
COc1cccc(-c2cc(NC=O)c3ncc(-c4cccc(C(=O)NCCN(C)C)c4)n3c2)c1	-33	·	·	·	-16%	·
CN1CCC(Oc2ccccc2Sc2ccc(C(F)(F)F)cc2)CC1	?	11µM*	12µM*	?	-25%	-8%
CC(=O)c1cccc(-c2ccnc3c2CC(C(=O)NCc2ccccc2)O3)c1 (stereo not given)	-86*	·	·	·	-9%	·
O=C(O)c1cccc(NC(=O)c2ccc3c(c2)C(=O)N(CC2CCCO2)C3=O)c1 (stereo not given)	-108*	2%	-9%	-7%	16µM*	0%
COc1ccc(/C=C\c2onc(C)c2S(=O)(=O)N2CCC(C(=O)Nc3cccc(OC)c3)CC2)cc1	-27	·	?	?	14µM*	·
CCc1nnc(NC(=O)c2ccncc2)s1	10	-8%	27%	13%	26%	-2%
O=C(OCCC12CC3CC(CC(C3)C1)C2)c1ccc(NCc2cc(O)ccc2O)cc1	-77*	2.2µM*	1.3µM*	1.8µM*	?	·
CCC(Cc1ccccc1)NC(=O)c1csc2c1CCCCC2 (stereo not given)	-14	·	·	-11%[46.1 µM]	15%	·
CCc1ccc(-n2c(SC(CC)C(=O)N(CC)CC)nc3n[nH]c(C)c3c2=N)cc1 (stereo not given)	-84*	·	-16%[46.1 µM]	·	?	·
CC(/C=C1\SC(=Nc2cccnc2)NC1=O)=C\c1ccccc1	11	?	?	?	-8%	0%
CC(C)(C)OC(=O)N/N=C/c1cc(N=Nc2ccccc2)ccc1O	14	32µM*	?	?	?	4%
COc1ccc(OCc2cccc(C(=O)O)c2)cc1	-18	4%	?	?	1µM*	-13%
C=CCNC(=O)C1CCN(c2nc(C)cc(-c3ccccc3)n2)CC1	50	2.8µM*	?	7%	38%	-2%
COc1ccc(CN2C[C@H](COCc3ccccc3)Oc3cccc(F)c3S2(=O)=O)cc1	-19	·	?	·	·	·
Cc1ccc(-c2nn(-c3ccccc3)cc2CN(Cc2ccccc2)C(=O)c2ccco2)o1	-76*	10µM*	?	?	28µM*	-1%
CCc1nnc(SCC(=O)Nc2ccc(OC)c(OC)c2)c2cc3occc3n12	0	·	?	·	?	·
Cc1cccc(/C=N\NC(=O)c2ccc(Cl)cc2)c1O	-101*	?	11µM*	5.6µM*	-3%	-2%
COc1ccc(N2CCN(C(=O)c3nc(SC)ncc3Cl)CC2)cc1	-18	·	8%[46.1 µM]	2%[46.1 µM]	-18%	·
COCC(=O)Nc1cc(C(=O)N2CCSCC2)cc2nc(-c3ccccc3)n(C)c12	·	·	·	·	-26%	·
Cc1ccc(S(=O)(=O)N2C[C@@H](C)[C@]3(C2)[C@H](O)[C@H](OC(=O)NC2CC2)C[C@H]2C(=O)N(c4ccccc4)C(=O)[C@H]23)cc1	-4	·	·	·	?	·
COc1cc(CN=C(C)c2c(O)n(C3CCCCC3)c(=O)[nH]c2=O)cc(OC)c1	65	10µM*	?	-27%[46.1 µM]	?	0%
CCN1CCCC1CN(Cc1cc2ccc(C)cc2[nH]c1=O)C(=S)Nc1ccccc1OC (stereo not given)	-5	-12%	-18%	?	-15%	-7%
